# Data reported in PubChem BioAssay AID1159580 (chemical genetic matrix, 2015).
# Values joined by “and” are separate entries in the source; they are usually repeats but may differ in a detail not shown here. Equal values may be shown once. Out of some 5,500 compounds screened, about 2,000 (36%) were called active. Another 18% or so got no clear call; they are omitted. Cut-off read from the data, not from the text of the source: active = normalized growth mostly below about 0.91 (no sharp cut-off); inconclusive = no clear call, values can overlap the other calls; inactive = mostly above about 0.92. The list shows a part of the results.
# Assay: chemical genetic growth profiling, strain panel (AID 1159580);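 note: tested at 20 µM; growth read once vehicle control cultures reached saturation at 30 °C; 1 = growth at the plate median or of vehicle wells; lower values mean less growth of the strain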
# Conditions: S. cerevisiae deletion strains, growth OD
smiles,measurement,setting,value
Cc1c(OCC(F)(F)F)ccnc1CS(=O)c1nc2ccccc2[nH]1 (stereo not given),normalized growth,"locus YAL013W, strain DEP1, stronger effect = lower value",0.992 (inactive)
same,normalized growth,"locus YAL021C, strain ccr4, stronger effect = lower value",1.01 (inactive)
same,normalized growth,"locus YAL026C, strain drs2, stronger effect = lower value",1.02 (inactive)
same,normalized growth,"locus YAL030W, strain snc1, stronger effect = lower value",1.03 (inactive)
same,normalized growth,"locus YAL040C, strain CLN3, stronger effect = lower value",0.959 (inactive)
same,normalized growth,"locus YBL061C, strain skt5, stronger effect = lower value",1.02 (inactive)
same,normalized growth,"locus YBR009C, strain hhf1, stronger effect = lower value",1.02 (inactive)
same,normalized growth,"locus YBR021W, strain FUR4, stronger effect = lower value",0.948 (inactive)
same,normalized growth,"locus YBR023C, strain chs3, stronger effect = lower value",1.02 (inactive)
same,normalized growth,"locus YBR171W, strain sec66, stronger effect = lower value",1.02 (inactive)
same,normalized growth,"locus YBR229C, strain ROT2, stronger effect = lower value",0.982 (inactive)
same,normalized growth,"locus YBR231C, strain swc5, stronger effect = lower value",1.05 (inactive)
same,normalized growth,"locus YBR279W, strain paf1, stronger effect = lower value",1 (inactive)
same,normalized growth,"locus YCL011C, strain gbp2, stronger effect = lower value",1.01 (inactive)
same,normalized growth,"locus YCL016C, strain dcc1, stronger effect = lower value",1.01 (inactive)
same,normalized growth,"locus YCL029C, strain bik1, stronger effect = lower value",0.971 (inactive)
same,normalized growth,"locus YCL061C, strain MRC1 (second series), stronger effect = lower value",0.997 (inactive)
same,normalized growth,"locus YCL061C, strain MRC1, stronger effect = lower value",1.02 (inactive)
same,normalized growth,"locus YCL069W, strain vba3, stronger effect = lower value",1 (inactive)
same,normalized growth,"locus YCR088W, strain abp1, stronger effect = lower value",1.01 (inactive)
same,normalized growth,"locus YDL005C, strain med2, stronger effect = lower value",1.02 (inactive)
same,normalized growth,"locus YDL035C, strain GPR1, stronger effect = lower value",0.997 (inactive)
same,normalized growth,"locus YDL040C, strain nat1, stronger effect = lower value",1.03 (inactive)
same,normalized growth,"locus YDL074C, strain BRE1, stronger effect = lower value",0.937 (inactive)
same,normalized growth,"locus YDL101C, strain DUN1, stronger effect = lower value",0.959 (inactive)
same,normalized growth,"locus YDL134C, strain PPH21, stronger effect = lower value",0.997 (inactive)
same,normalized growth,"locus YDL185W, strain tfp1, stronger effect = lower value",0.98 (inactive)
same,normalized growth,"locus YDL192W, strain arf1, stronger effect = lower value",0.977 (inactive)
same,normalized growth,"locus YDR001C, strain nth1, stronger effect = lower value",1.01 (inactive)
same,normalized growth,"locus YDR069C, strain doa4, stronger effect = lower value",1.01 (inactive)
same,normalized growth,"locus YDR101C, strain arx1, stronger effect = lower value",0.985 (inactive)
same,normalized growth,"locus YDR137W, strain rgp1, stronger effect = lower value",1.01 (inactive)
same,normalized growth,"locus YDR150W, strain NUM1, stronger effect = lower value",0.996 (inactive)
same,normalized growth,"locus YDR159W, strain sac3, stronger effect = lower value",1.02 (inactive)
same,normalized growth,"locus YDR162C, strain NBP2, stronger effect = lower value",0.976 (inactive)
same,normalized growth,"locus YDR195W, strain ref2",1.02 (inactive)
same,normalized growth,"locus YDR297W, strain sur2, stronger effect = lower value",1.02 (inactive)
same,normalized growth,"locus YDR318W, strain mcm21, stronger effect = lower value",0.959 (inactive)
same,normalized growth,"locus YDR334W, strain swr1, stronger effect = lower value",1.01 (inactive)
same,normalized growth,"locus YDR335W, strain msn5, stronger effect = lower value",1.01 (inactive)
same,normalized growth,"locus YDR363W, strain ESC2, stronger effect = lower value",0.933 (inactive)
same,normalized growth,"locus YDR388W, stronger effect = lower value",0.987 (inactive)
same,normalized growth,"locus YDR392W, strain spt3, stronger effect = lower value",1.03 (inactive)
same,normalized growth,"locus YDR502C, strain sam2, stronger effect = lower value",0.94 (inactive)
same,normalized growth,"locus YEL003W, strain gim4, stronger effect = lower value",1.03 (inactive)
same,normalized growth,"locus YEL037C, strain rad23, stronger effect = lower value",1.01 (inactive)
same,normalized growth,"locus YEL061C, strain CIN8 (second series), stronger effect = lower value",1.03 (inactive)
same,normalized growth,"locus YEL061C, strain CIN8, stronger effect = lower value",0.999 (inactive)
same,normalized growth,"locus YER002W, strain NOP16, stronger effect = lower value",1.02 (inactive)
same,normalized growth,"locus YER015W, strain faa2, stronger effect = lower value",1.02 (inactive)
same,normalized growth,"locus YER016W, strain bim1, stronger effect = lower value",1.03 (inactive)
same,normalized growth,"locus YER110C, stronger effect = lower value",0.969 (inactive)
same,normalized growth,"locus YER111C, strain swi4, stronger effect = lower value",1.01 (inactive)
same,normalized growth,"locus YER155C, strain BEM2 (second series), stronger effect = lower value",1.01 (inactive)
same,normalized growth,"locus YER155C, strain BEM2, stronger effect = lower value",0.988 (inactive)
same,normalized growth,"locus YER167W, strain BCK2, stronger effect = lower value",0.987 (inactive)
same,normalized growth,"locus YFR010W, strain ubp6, stronger effect = lower value",1.02 (inactive)
same,normalized growth,"locus YGL078C, strain dbp3, stronger effect = lower value",0.898 (active)
same,normalized growth,"locus YGL086W, strain mad1, stronger effect = lower value",0.987 (inactive)
same,normalized growth,"locus YGL167C, strain pmr1, stronger effect = lower value",1.03 (inactive)
same,normalized growth,"locus YGL173C, strain kem1, stronger effect = lower value",1.04 (inactive)
same,normalized growth,"locus YGL227W, strain vid30, stronger effect = lower value",1.02 (inactive)
same,normalized growth,"locus YGL240W, strain doc1, stronger effect = lower value",1.02 (inactive)
same,normalized growth,"locus YGL248W, strain PDE1, stronger effect = lower value",0.988 (inactive)
same,normalized growth,"locus YGL253W, strain hxk2, stronger effect = lower value",1.01 (inactive)
same,normalized growth,"locus YGR078C, strain PAC10, stronger effect = lower value",0.945 (inactive)
same,normalized growth,"locus YGR135W, strain pre9, stronger effect = lower value",0.944 (inactive)
same,normalized growth,"locus YGR229C, strain SMI1, stronger effect = lower value",0.951 (inactive)
same,normalized growth,"locus YGR252W, strain gcn5, stronger effect = lower value",0.943 (inactive)
same,normalized growth,"locus YHR013C, strain ard1, stronger effect = lower value",0.999 (inactive)
same,normalized growth,"locus YHR027C, strain rpn1, stronger effect = lower value",1.01 (inactive)
same,normalized growth,"locus YHR030C, strain SLT2, stronger effect = lower value",0.996 (inactive) and 0.482 (active)
same,normalized growth,"locus YHR079C, strain IRE1 (second series), stronger effect = lower value",0.976 (inactive)
same,normalized growth,"locus YHR079C, strain IRE1, stronger effect = lower value",0.632 (active)
same,normalized growth,"locus YHR094C, strain hxt1, stronger effect = lower value",0.994 (inactive)
same,normalized growth,"locus YHR129C, strain ARP1, stronger effect = lower value",0.991 (inactive)
same,normalized growth,"locus YHR142W, strain chs7, stronger effect = lower value",1.02 (inactive)
same,normalized growth,"locus YHR200W, strain rpn10, stronger effect = lower value",0.963 (inactive)
same,normalized growth,"locus YIL066C, strain RNR3, stronger effect = lower value",0.975 (inactive)
same,normalized growth,"locus YIL073C, strain SPO22, stronger effect = lower value",1.04 (inactive)
same,normalized growth,"locus YIL125W, strain kgd1, stronger effect = lower value",0.952 (inactive)
same,normalized growth,"locus YIR030C, strain dcg1, stronger effect = lower value",0.995 (inactive)
same,normalized growth,"locus YJL092W, strain hpr5, stronger effect = lower value",1.01 (inactive)
same,normalized growth,"locus YJL095W, strain BCK1 (second series), stronger effect = lower value",1.02 (inactive)
same,normalized growth,"locus YJL095W, strain BCK1, stronger effect = lower value",0.937 (inactive) and 0.468 (active)
same,normalized growth,"locus YJL115W, strain asf1, stronger effect = lower value",1.03 (inactive)
same,normalized growth,"locus YJL129C, strain trk1, stronger effect = lower value",1.04 (inactive)
same,normalized growth,"locus YJL134W, strain LCB3, stronger effect = lower value",1 (inactive)
same,normalized growth,"locus YJL154C, strain vps35, stronger effect = lower value",1.01 (inactive)
same,normalized growth,"locus YJL164C, strain tpk1, stronger effect = lower value",1.02 (inactive)
same,normalized growth,"locus YJL166W, strain qcr8, stronger effect = lower value",1.03 (inactive)
same,normalized growth,"locus YJL168C, strain set2, stronger effect = lower value",0.982 (inactive)
same,normalized growth,"locus YJL187C, strain SWE1 (second series), stronger effect = lower value",0.951 (inactive)
same,normalized growth,"locus YJR043C, strain POL32, stronger effect = lower value",0.979 (inactive)
same,normalized growth,"locus YJR066W, strain TOR1, stronger effect = lower value",0.767 (active)
